Laboratory results from publication PMC5540273 (PLoS ONE, 2017).
Several values for one entry are separate records, joined by “and”; a condition that tells them apart may be missing. Equal entries are not always repeated. Where two headings read alike, the source gives them in different places.

Experiments:
Details in all cases: concentration: 1 μM, replicates: in singlicate, n = 1
[1] = system: SGK
[2] = system: SIK2
[3] = system: SIK
[4] = system: SLK
[5] = system: T1, SNARK
T1 construct: gene NUAK2

[6] = system: SNRK
[7] = system: SRC
[8] = system: SRMS
[9] = system: SRPK1
[10] = system: SRPK2
[11] = system: SRPK3
[12] = system: STK16
[13] = system: STK33
[14] = system: STK35
[15] = system: STK36
[16] = system: STK39
[17] = system: SYK
[18] = system: SgK110
[19] = system: T2, TAK1
T2 construct: gene MAP3K7

[20] = system: TAOK1
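Also: KINOMEscan kinase panel screen.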

COc1ccc(Nc2ncc(C#N)c(Nc3ccccc3C(N)=O)n2)cc1N1CCN(C)CC1.Cl [GSK1558669]
%Inh [1]: 87% | %Inh [2]: 96.4% | %Inh [3]: 98.7% | %Inh [4]: 100% | %Inh [5]: 99.8% | %Inh [6]: 85% | %Inh [7]: 100% | %Inh [8]: 99.5% | %Inh [9]: 99.9% | %Inh [10]: 66% | %Inh [11]: 100% | %Inh [12]: 98.3% | %Inh [13]: 99.2% | %Inh [14]: 99.3% | %Inh [15]: 99.5% | %Inh [16]: 100% | %Inh [17]: 98.6% | %Inh [18]: 66% | %Inh [19]: 100% | %Inh [20]: 86%

O=C1Cc2cc(Nc3nc(NCc4cccc(S(=O)(=O)C(F)(F)F)c4)ncc3C(F)(F)F)ccc2N1
%Inh [1]: 10% | %Inh [2]: 0% | %Inh [3]: 6% | %Inh [4]: 0% | %Inh [5]: 0% | %Inh [6]: 0% | %Inh [7]: 0% | %Inh [8]: 0% | %Inh [9]: 0% | %Inh [10]: 6% | %Inh [11]: 6% | %Inh [12]: 0% | %Inh [13]: 7% | %Inh [14]: 3% | %Inh [15]: 0% | %Inh [16]: 5% | %Inh [17]: 6% | %Inh [18]: 22% | %Inh [19]: 5% | %Inh [20]: 0%

Cl.Cl.Cl.Fc1ccc(-c2ncn(C3CCNCC3)c2-c2ccnc(Nc3ccccc3)n2)cc1 [SB-238039]
%Inh ([1]; 1 µM): 41% and 0% | %Inh ([2]; 1 µM): 65% and 46% | %Inh ([3]; 1 µM): 1% and 4% | %Inh ([4]; 1 µM): 28% and 0% | %Inh ([5]; 1 µM): 9% and 0% | %Inh ([6]; 1 µM): 0% and 10% | %Inh ([7]; 1 µM): 0% and 4% | %Inh ([8]; 1 µM): 29% and 0% | %Inh ([9]; 1 µM): 7% and 0% | %Inh ([10]; 1 µM): 7% and 0% | %Inh ([11]; 1 µM): 11% and 26% | %Inh ([12]; 1 µM): 5% and 0% | %Inh ([13]; 1 µM): 0% and 12% | %Inh ([14]; 1 µM): 2% and 0% | %Inh ([15]; 1 µM): 97.9% and 93% | %Inh ([16]; 1 µM): 18% and 0% | %Inh ([17]; 1 µM): 8% and 3% | %Inh ([18]; 1 µM): 35% and 0% | %Inh ([19]; 1 µM): 24% and 46% | %Inh ([20]; 1 µM): 88% and 57%

CN1c2ccc(NCc3ccc(F)cc3)cc2-c2c(cnn2C)S1(=O)=O
%Inh [1]: 5% | %Inh [2]: 11% | %Inh [3]: 0% | %Inh [4]: 0% | %Inh [5]: 0% | %Inh [6]: 0% | %Inh [7]: 3% | %Inh [8]: 0% | %Inh [9]: 0% | %Inh [10]: 0% | %Inh [11]: 0% | %Inh [12]: 0% | %Inh [13]: 0% | %Inh [14]: 0% | %Inh [15]: 0% | %Inh [16]: 0% | %Inh [17]: 8% | %Inh [18]: 67% | %Inh [19]: 0% | %Inh [20]: 0%

O=C1NC(=O)C(N2CCc3ccccc32)=C1c1cccc(Cl)c1 [SB-408010]
%Inh [1]: 0% | %Inh [2]: 0% | %Inh [3]: 12% | %Inh [4]: 26% | %Inh [5]: 2% | %Inh [6]: 0% | %Inh [7]: 10% | %Inh [8]: 0% | %Inh [9]: 14% | %Inh [10]: 9% | %Inh [11]: 31% | %Inh [12]: 26% | %Inh [13]: 0% | %Inh [14]: 19% | %Inh [15]: 16% | %Inh [16]: 54% | %Inh [17]: 0% | %Inh [18]: 1% | %Inh [19]: 21% | %Inh [20]: 0%

O=C(NOCC1CC1)c1ccc(F)c(F)c1Nc1ccc(I)cc1Cl
%Inh [1]: 0% | %Inh [2]: 0% | %Inh [3]: 1% | %Inh [4]: 0% | %Inh [5]: 0% | %Inh [6]: 0% | %Inh [7]: 0% | %Inh [8]: 0% | %Inh [9]: 0% | %Inh [10]: 0% | %Inh [11]: 7% | %Inh [12]: 0% | %Inh [13]: 0% | %Inh [14]: 0% | %Inh [15]: 0% | %Inh [16]: 0% | %Inh [17]: 0% | %Inh [18]: 0% | %Inh [19]: 11% | %Inh [20]: 0%

CC(C)(CN)c1nc(-c2ccc(Cl)c(O)c2)c(-c2ccncc2)[nH]1.O=C(O)C(F)(F)F [SB-477794]
%Inh ([1]; 1 µM): 23% and 3% | %Inh ([2]; 1 µM): 78% and 71% | %Inh ([3]; 1 µM): 21% and 33% | %Inh [4]: 99.3% | %Inh ([5]; 1 µM): 0% and 7% | %Inh ([6]; 1 µM): 11% and 0% | %Inh [7]: 99.9% | %Inh ([8]; 1 µM): 0% and 15% | %Inh ([9]; 1 µM): 17% and 42% | %Inh ([10]; 1 µM): 26% and 74% | %Inh [11]: 0% | %Inh ([12]; 1 µM): 18% and 0% | %Inh [13]: 52% | %Inh ([14]; 1 µM): 59% and 62% | %Inh ([15]; 1 µM): 86% and 87% | %Inh ([16]; 1 µM): 42% and 20% | %Inh ([17]; 1 µM): 13% and 28% | %Inh [18]: 0% | %Inh ([19]; 1 µM): 62% and 75% | %Inh ([20]; 1 µM): 2% and 16%

Cc1cccc(Cn2ccn3c(=O)cc(N4CCOCC4)nc23)c1 [GSK2297542]
%Inh [1]: 0% | %Inh [2]: 0% | %Inh [3]: 3% | %Inh [4]: 22% | %Inh [5]: 3% | %Inh [6]: 0% | %Inh [7]: 24% | %Inh [8]: 11% | %Inh [9]: 11% | %Inh [10]: 0% | %Inh [11]: 0% | %Inh [12]: 61% | %Inh [13]: 0% | %Inh [14]: 0% | %Inh [15]: 0% | %Inh [16]: 0% | %Inh [17]: 22% | %Inh [18]: 0% | %Inh [19]: 13% | %Inh [20]: 0%

Fc1ccc(-c2nn3c(OCC(F)(F)F)cccc3c2-c2ccncc2)cc1 [GW514784]
%Inh [1]: 15% | %Inh [2]: 0% | %Inh [3]: 0% | %Inh [4]: 0% | %Inh [5]: 0% | %Inh [6]: 0% | %Inh [7]: 0% | %Inh [8]: 0% | %Inh [9]: 29% | %Inh [10]: 0% | %Inh [11]: 0% | %Inh [12]: 3% | %Inh [13]: 0% | %Inh [14]: 0% | %Inh [15]: 0% | %Inh [16]: 3% | %Inh [17]: 1% | %Inh [18]: 0% | %Inh [19]: 6% | %Inh [20]: 0%
